Measurements published in paper PMC5540273 (PLoS ONE, 2017).
Values joined by “and” are separate entries in the source; they are usually repeats but may differ in a detail not shown here. Equal values may be shown once. Read-outs that look alike come from different tables or passages of the source.

Experiments:
BLK = conditions: concentration: 1 μM, replicates: in singlicate, n = 1
BMPR1A = conditions: concentration: 1 μM, replicates: in singlicate, n = 1
BMPR1B = conditions: concentration: 1 μM, replicates: in singlicate, n = 1
BMPR2 = conditions: concentration: 1 μM, replicates: in singlicate, n = 1
BMX = conditions: concentration: 1 μM, replicates: in singlicate, n = 1
BRAF = conditions: concentration: 1 μM, replicates: in singlicate; n = 1
BRK = test system: T1, BRK; conditions: concentration: 1 μM, replicates: in singlicate, n = 1
T1 construct: gene PTK6

BRSK1 = conditions: concentration: 1 μM, replicates: in singlicate, n = 1
BRSK2 = conditions: concentration: 1 μM, replicates: in singlicate, n = 1
BTK = conditions: concentration: 1 μM, replicates: in singlicate; n = 1
BUB1 = conditions: concentration: 1 μM, replicates: in singlicate, n = 1
CAMK1B = conditions: concentration: 1 μM, replicates: in singlicate, n = 1
CAMK1D = conditions: concentration: 1 μM, replicates: in singlicate, n = 1
CAMK1G = conditions: concentration: 1 μM, replicates: in singlicate, n = 1
CAMK1 = conditions: concentration: 1 μM, replicates: in singlicate, n = 1
CAMK2A = conditions: concentration: 1 μM, replicates: in singlicate, n = 1
CAMK2B = conditions: concentration: 1 μM, replicates: in singlicate, n = 1
CAMK2D = conditions: concentration: 1 μM, replicates: in singlicate, n = 1
CAMK2G = conditions: concentration: 1 μM, replicates: in singlicate, n = 1
CAMK4 = conditions: concentration: 1 μM, replicates: in singlicate, n = 1
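Further: KINOMEscan kinase panel screen.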

O=c1cc(N2CCOCC2)nc2n(Cc3cccc(Cl)c3Cl)c(C3CC3)nn12 [GSK2358994]
%Inh (BLK): 0%
%Inh (BMPR1A): 15%
%Inh (BMPR1B): 0%
%Inh (BMPR2): 13%
%Inh (BMX): 19%
%Inh (BRAF): 0%
%Inh (BRK): 0%
%Inh (BRSK1): 3%
%Inh (BRSK2): 0%
%Inh (BTK): 0%
%Inh (BUB1): 0%
%Inh (CAMK1B): 0%
%Inh (CAMK1D): 0%
%Inh (CAMK1G): 5%
%Inh (CAMK1): 0%
%Inh (CAMK2A): 25%
%Inh (CAMK2B): 10%
%Inh (CAMK2D): 18%
%Inh (CAMK2G): 0%
%Inh (CAMK4): 5%

NCCNS(=O)(=O)c1ccc(-c2ccnc3[nH]ccc23)cc1 [GSK977617]
%Inh (BLK; 1 µM): 49% and 16%
%Inh (BMPR1A; 1 µM): 10% and 0%
%Inh (BMPR1B; 1 µM): 0% and 22%
%Inh (BMPR2; 1 µM): 18% and 27%
%Inh (BMX; 1 µM): 2% and 0%
%Inh (BRAF): 0%
%Inh (BRK; 1 µM): 0% and 9%
%Inh (BRSK1; 1 µM): 28% and 5%
%Inh (BRSK2; 1 µM): 25% and 0%
%Inh (BTK): 0%
%Inh (BUB1; 1 µM): 69% and 81%
%Inh (CAMK1B; 1 µM): 52% and 70%
%Inh (CAMK1D; 1 µM): 78% and 72%
%Inh (CAMK1G; 1 µM): 44% and 21%
%Inh (CAMK1; 1 µM): 58% and 42%
%Inh (CAMK2A; 1 µM): 16% and 6%
%Inh (CAMK2B; 1 µM): 2% and 0%
%Inh (CAMK2D; 1 µM): 42% and 23%
%Inh (CAMK2G; 1 µM): 42% and 20%
%Inh (CAMK4; 1 µM): 59% and 44%

O=C(NOCC1CC1)c1ccc(F)c(F)c1Nc1ccc(I)cc1Cl
%Inh (BLK): 0%
%Inh (BMPR1A): 0%
%Inh (BMPR1B): 0%
%Inh (BMPR2): 0%
%Inh (BMX): 0%
%Inh (BRAF): 0%
%Inh (BRK): 0%
%Inh (BRSK1): 0%
%Inh (BRSK2): 0%
%Inh (BTK): 0%
%Inh (BUB1): 0%
%Inh (CAMK1B): 0%
%Inh (CAMK1D): 0%
%Inh (CAMK1G): 0%
%Inh (CAMK1): 0%
%Inh (CAMK2A): 0%
%Inh (CAMK2B): 0%
%Inh (CAMK2D): 0%
%Inh (CAMK2G): 0%
%Inh (CAMK4): 32%

Nc1nccc(-c2c(-c3ccc(F)cc3)ncn2C2CCN(CC(F)(F)F)CC2)n1 [SB-236560]
%Inh (BLK): 0%
%Inh (BMPR1A): 0%
%Inh (BMPR1B): 0%
%Inh (BMPR2): 45%
%Inh (BMX): 0%
%Inh (BRAF): 0%
%Inh (BRK): 0%
%Inh (BRSK1): 40%
%Inh (BRSK2): 0%
%Inh (BTK): 37%
%Inh (BUB1): 49%
%Inh (CAMK1B): 80%
%Inh (CAMK1D): 0%
%Inh (CAMK1G): 2%
%Inh (CAMK1): 0%
%Inh (CAMK2A): 0%
%Inh (CAMK2B): 0%
%Inh (CAMK2D): 0%
%Inh (CAMK2G): 93.3%
%Inh (CAMK4): 11%

O=C(NCCNc1ccnc(Nc2ccc(F)cc2)n1)c1cc2ccccc2s1 [GSK1379874]
%Inh (BLK): 23%
%Inh (BMPR1A): 0%
%Inh (BMPR1B): 0%
%Inh (BMPR2): 15%
%Inh (BMX): 1%
%Inh (BRAF): 0%
%Inh (BRK): 29%
%Inh (BRSK1): 0%
%Inh (BRSK2): 0%
%Inh (BTK): 0%
%Inh (BUB1): 49%
%Inh (CAMK1B): 0%
%Inh (CAMK1D): 1%
%Inh (CAMK1G): 0%
%Inh (CAMK1): 1%
%Inh (CAMK2A): 0%
%Inh (CAMK2B): 0%
%Inh (CAMK2D): 7%
%Inh (CAMK2G): 18%
%Inh (CAMK4): 0%

O=c1cc(N2CCOCC2)nc2n(Cc3cccc4ccccc34)ccn12 [GSK2333389]
%Inh (BLK): 21%
%Inh (BMPR1A): 0%
%Inh (BMPR1B): 0%
%Inh (BMPR2): 0%
%Inh (BMX): 7%
%Inh (BRAF): 9%
%Inh (BRK): 0%
%Inh (BRSK1): 1%
%Inh (BRSK2): 0%
%Inh (BTK): 0%
%Inh (BUB1): 32%
%Inh (CAMK1B): 4%
%Inh (CAMK1D): 15%
%Inh (CAMK1G): 0%
%Inh (CAMK1): 0%
%Inh (CAMK2A): 0%
%Inh (CAMK2B): 0%
%Inh (CAMK2D): 0%
%Inh (CAMK2G): 0%
%Inh (CAMK4): 0%

Cc1ccc(C(=O)NCC(N)=O)cc1-n1c(C)cc(OCc2ccc(F)cc2F)c(Br)c1=O
%Inh (BLK): 14%
%Inh (BMPR1A): 2%
%Inh (BMPR1B): 0%
%Inh (BMPR2): 0%
%Inh (BMX): 24%
%Inh (BRAF): 0%
%Inh (BRK): 23%
%Inh (BRSK1): 11%
%Inh (BRSK2): 39%
%Inh (BTK): 0%
%Inh (BUB1): 0%
%Inh (CAMK1B): 10%
%Inh (CAMK1D): 36%
%Inh (CAMK1G): 0%
%Inh (CAMK1): 44%
%Inh (CAMK2A): 9%
%Inh (CAMK2B): 1%
%Inh (CAMK2D): 0%
%Inh (CAMK2G): 0%
%Inh (CAMK4): 26%

O=C1NC(=O)C(N2CCc3ccccc32)=C1c1cccc(Cl)c1 [SB-408010]
%Inh (BLK): 0%
%Inh (BMPR1A): 23%
%Inh (BMPR1B): 0%
%Inh (BMPR2): 4%
%Inh (BMX): 26%
%Inh (BRAF): 3%
%Inh (BRK): 0%
%Inh (BRSK1): 0%
%Inh (BRSK2): 0%
%Inh (BTK): 23%
%Inh (BUB1): 0%
%Inh (CAMK1B): 0%
%Inh (CAMK1D): 17%
%Inh (CAMK1G): 0%
%Inh (CAMK1): 24%
%Inh (CAMK2A): 0%
%Inh (CAMK2B): 0%
%Inh (CAMK2D): 10%
%Inh (CAMK2G): 0%
%Inh (CAMK4): 1%
